Sampled rows, rich in hits. Any-hit rate of the full collection: about 7.5%.
ELG1 genotoxic = genotoxicity induction in ELG1-luciferase HEK293T cells; actives 1.3% (n = 330,000); HEK293T ELG1-luciferase reporter, luminescence, 16 h; Potency, µM (highest dose often 46 µM), hits mostly activators; further: nearly all actives have a fitted effect of over 60% in size
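Step 1: seed 2,000 HEK293T ELG1-luciferase cells per well. Step 2: add compound or DMSO, incubate 16 hr at 37 °C. Step 3: ONE-Glo, 30 min at room temperature, read luminescence.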
Rab9 promoter act = activates the Rab9 promoter. Huh7 Rab9 promoter-luciferase reporter, luminescence, 24 h. Potency, µM (series often up to 9.22 µM), most hits filed as activators. actives 2.8% (n = 320,000). AID 485297; further: nearly all actives have a fitted effect of over 60% in size
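Huh7 cells stably carrying a Rab9 promoter-luciferase reporter, 1500 cells per well in OP-MEM I with 10% FBS, treated with compound 24 hours at 37C. Luciferase activity read by luminescence after 10 minutes with Amplite reagent.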
KinaseGlo FLuc = Kinase-Glo luciferase inhibition (counter-screen); Q27757; Kinase-Glo luciferase, ATP luminescence, 8 min; Potency, µM (highest dose often 38.3 µM), hits mostly inhibitors; actives 0.28% (n = 200,000); further: nearly all actives have a fitted effect of over 60% in size
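Light output from Kinase-Glo luciferase with luciferin and 10 uM ATP in 50 mM imidazole pH 7.2, KCl, MgCl2, Tween 20, BSA; compound pin-delivered, 8-min ambient incubation, then luminescence read.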
SMN2 splice up = SMN2 splice variant enhancement; HEK293 SMN2-luciferase splicing reporter, luminescence, 30-36 h; Potency, µM (series often up to 46.1 µM), usual class: activators; actives 2.8% (n = 210,000); further: nearly all actives have a fitted effect of over 55% in size
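qHTS luciferase splicing reporter: luminescence rises when SMN2 exon 7 is included in transfected HEK293 cells. Compound exposure lasted 30-36 h at 37C, with 4.5 mM final sodium butyrate as control, followed by a ONE-Glo read.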
NPC1 prom act = activators of NPC1 promoter; Huh7 NPC1 promoter luciferase reporter, 24 h; Potency, µM (titrated, usually from 9.22 µM), hits mostly activators; actives 2.4% (n = 320,000); further: nearly all actives have a fitted effect of over 60% in size
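Luminescence read-out of NPC1 promoter-driven luciferase in stably transfected Huh7 cells; compounds delivered in DMSO and left 24 h at 37C, 5% CO2, qHTS titration format.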
FLuc modulator = inhibits or activates purified firefly luciferase, miR-21 counter-screen | actives 6.9% (n = 360,000) | AID 588342 | Potency, µM (titrated, usually from 57.5 µM), most hits filed as inhibitors | P08659 | purified FLuc, Km substrates, luminescence inhibition; further: nearly all actives have a fitted effect of over 55% in size
Target sequence (P08659 whole entry, looked up): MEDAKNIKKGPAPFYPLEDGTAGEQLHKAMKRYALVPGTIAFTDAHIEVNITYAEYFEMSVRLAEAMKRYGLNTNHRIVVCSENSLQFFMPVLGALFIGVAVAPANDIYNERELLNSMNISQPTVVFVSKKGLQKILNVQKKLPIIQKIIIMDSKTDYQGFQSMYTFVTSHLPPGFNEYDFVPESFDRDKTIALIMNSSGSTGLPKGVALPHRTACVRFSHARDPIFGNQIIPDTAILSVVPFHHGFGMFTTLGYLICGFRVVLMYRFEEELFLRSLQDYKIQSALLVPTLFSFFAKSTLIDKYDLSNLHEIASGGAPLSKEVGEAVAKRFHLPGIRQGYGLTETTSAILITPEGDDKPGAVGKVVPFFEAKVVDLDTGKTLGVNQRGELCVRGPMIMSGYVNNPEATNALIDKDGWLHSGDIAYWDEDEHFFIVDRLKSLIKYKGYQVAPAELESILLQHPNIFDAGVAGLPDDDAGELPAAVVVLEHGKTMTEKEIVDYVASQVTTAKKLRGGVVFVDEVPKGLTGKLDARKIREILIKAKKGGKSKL
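Purified P. pyralis luciferase, 10 nM final, with Km-level 10 uM D-luciferin and 10 uM ATP in 50 mM Tris acetate pH 7.5, 10 mM Mg acetate, 0.01% Tween-20, 0.05% BSA; 6-point qHTS titration about 60 µM downward; luminescence read.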
Hits are given with their value; n = inactive; u = inconclusive; x = no result given; [ ] = dose if it differs, or a comment. The call rests on the fitted dose curve; in most records, active means well fitted curve in the direction sought with a large enough effect; inconclusive means small, poorly fitted or top-dose-only effect, or another doubt; inactive means no such curve, though single readings can be large; an effect the other way counts as inactive or inconclusive.

SMILES | ELG1 genotoxic | Rab9 promoter act | KinaseGlo FLuc | SMN2 splice up | NPC1 prom act | FLuc modulator
Cc1nc(-c2ccc(Cl)cc2)sc1C1(C)CC(c2cccc(F)c2)=NO1 (configuration not stated) | n | n | x | x | n | 24µM
O=C(CSc1nnc(-c2ccco2)o1)N1CCCCC1 | n | 3.2µM | x | x | u | u
Cc1cc(NC(=O)c2cc3cccc([N+](=O)[O-])c3[nH]2)ccc1F | u | 2.2µM | x | x | 2.5µM | 5.4µM
Cc1ccc2[nH]c(=O)c3cc(C(=O)NCCc4ccc(Cl)cc4)sc3c2c1 | x | x | x | n | x | n
Brc1ccc(/C=N/c2nc3ccccc3n2CCN2CCOCC2)cc1 | n | n | n | n | n | 24µM
O=C(Nc1ccc(Br)cc1)N1CCCCC1 | n | u | n | u | u | 15µM
Cc1nnc(NC(=O)c2ccc3c(c2)C(=O)N(CC2CCCO2)C3=O)s1 (configuration not stated) | n | n | n | n | n | 5.36µM
COc1ccc2c(c1)cc1c(=O)n(CC(=O)NC3CC3)nc(C)n12 | x | x | x | n | x | n
Cc1cn(-c2cc(NC(=O)c3ccc(C)c(NC(=O)c4cccc(-c5cn[nH]c(=O)c5)c4)c3)cc(C(F)(F)F)c2)cn1 | n | n | x | x | n | n
COC(=O)c1ccc2c(c1)C(=O)/C(=C/c1ccc(C)cc1)O2 | n | u | n | 11µM | u | u
O=C(Cc1ccc(NC(=O)N2CCSc3ncccc32)cc1)NCCc1ccccc1 | x | x | x | x | x | n
O=C(N/N=C/c1ccccn1)c1ccc([N+](=O)[O-])cc1 | n | n | n | n | n | 19µM
Cc1ccc(-c2cc(C(=O)NCCCN3CCOCC3)c3ccccc3n2)cc1C | n | n | x | x | n | 12µM
Nc1nc2c(ncn2C2OC(COC(=O)c3ccccc3)C(OC(=O)c3ccccc3)C2OC(=O)c2ccccc2)c(=O)[nH]1 (configuration not stated) | x | x | n | n | x | x
O=C(Nc1ccccc1C(=O)NC(Cc1ccccc1)C(=O)NC1CCCCC1)c1ccccc1 (configuration not stated) | n | n | n | n | n | n
CCOC(=O)CSc1nc2cc(C)ccc2cc1C#N | u | 1.26µM | n | 14.1µM | 0.708µM | u
OC1(C(F)(F)F)CC(c2ccc3ccccc3c2)=NO1 (configuration not stated) | u | n | x | x | n | 19µM
CCn1cc(C(=O)Nc2ccccc2C(=O)OC)c(=O)c2ccc(C)nc21 | u | 1.1µM | n | 11µM | 0.56µM | 3.4µM
CCN(CC)S(=O)(=O)c1cc(C(=O)Nc2ccccc2[N+](=O)[O-])ccc1Cl | u | u | n | n[1.84 µM] | u | 9.5µM
Fc1ccc(Nc2ncnc3c2nc2n3CCCCC2)c(F)c1 | x | x | x | x | x | 21µM
CCN(CC)C(=O)c1cnn(-c2ccc(F)cc2)c1-n1cccc1 | x | x | x | x | x | n
CCOC(=O)CCc1c(C)nc2cc(-c3ccc(Cl)cc3)[nH]n2c1=O | n | n | n | n | n | n
Cc1ccc(-n2c(C)cc(C(=O)CN3CCCCC3)c2C)cc1 | n | n | n | n | n | u
CCCn1c(COc2ccccc2OC)nc2ccccc21 | n | n | x | x | n | u
Cc1ccc(N=Cc2sc(O)c3ccccc23)c(C)c1 | n | 1µM | n | 11µM | u | u
SMILES | ELG1 genotoxic | Rab9 promoter act | KinaseGlo FLuc | SMN2 splice up | NPC1 prom act | FLuc modulator
O=Cc1cccc(OC(=O)c2ccc(Cl)cc2Cl)c1 | 12µM | u | n | u | u | 17µM
O=C(CN(c1cc(Cl)ccc1Cl)S(=O)(=O)c1ccccc1)N1CCOCC1 | n | n | x | x | n | n
COc1cccc(NC(=O)Nc2ccc3nc(C)c(C)nc3c2)c1 | n | n | x | x | n | u
O=C(CCS(=O)(=O)c1nc(-c2ccc3c(c2)OCO3)cc(C(F)(F)F)n1)Nc1ccc(Br)cc1 | x | x | x | n | x | n
Cc1c(Cl)cccc1NC(=O)c1cccc(NC(=O)CCC(=O)O)c1 | n | n | n | n | n | n
O=C(Oc1ccc(Oc2ccccc2)cc1)N1CCC(O)CC1 | u | u | x | x | u | 17µM
CCc1ccc(NC(=O)c2cc3c(COC(C)=O)cnc(C)c3oc2=O)cc1 | x | x | x | x | x | n
O=C(Nc1ccc2oc(-c3ccccc3)nc2c1)c1cccnc1 | n | u | n | n | u | u
O=C(Nc1ccc(C(F)(F)F)cc1)C1CCC(CNS(=O)(=O)c2cccc3nsnc23)CC1 (configuration not stated) | x | x | x | n | x | n
CC(CNC(=O)c1cnn(-c2ccc(F)cc2)c1-n1cccc1)c1ccccc1 (configuration not stated) | x | x | x | x | x | n
COc1ccc(C(=O)c2ccccc2)c(O)c1 | u | n | n | n | n | u
COc1ccc(/C=N/Nc2cc(C)nc(N3CCOCC3)n2)cc1 | n | n | x | x | n | 2.39µM
CCN1CCN(Cc2c(O)ccc3c2O/C(=C\c2ccc(C)cc2)C3=O)CC1 | n | n | n | n | n | u
Cc1cnc(NC(=O)c2ccc3c(c2)C(=O)N(Cc2cccnc2)C3=O)s1 | n | n | x | x | n | 1.69µM
COc1ccc(C(=O)O)c(OC)n1 | n | n | x | x | n | n
CCOc1cc(Br)ccc1S(=O)(=O)NCc1ccccc1 | n | n | n | n | n | n
Cc1ccc(Cn2cccc(NC(=O)NC3CCCCC3)c2=O)cc1 | n | n | n | n | n | 17µM
NC(N)=NC[C@H](N)C(=O)O | x | x | n[7.66 µM] | n[9.22 µM] | x | x
Cc1cccn2cc(-c3cc4ccccc4oc3=O)nc12 | 0.82µM | 0.14µM | u | x | 0.11µM | 0.19µM
CCCn1c(=O)c2ccccc2n2c(SCc3nc4ccccc4s3)nnc12 | u | u | n | u | n | 11µM
Cc1cc(C)n2nc(C(=O)Nc3ccc4c(c3)OCO4)cc2n1 | 2.1µM | 3.2µM | n | 7.9µM | 1.3µM | 4.8µM
Cc1[nH]n(-c2ccc(Br)cc2)c(=O)c1/C=N/NC(=O)c1ccccc1 | u | n | x | x | n | 2.1µM
Cc1cc(C(=O)COC(=O)c2ccc[nH]c2=O)c(C)n1CCc1ccc(F)cc1 | n | n | n | n | n | n
CCCCOc1ccc(C(=O)Nc2cc(-c3ccc(C)cc3)no2)cc1 | x | x | x | n | x | n
CCOc1ccc(-c2csc(NC(=O)c3cccc(N4C(=O)CCC4=O)c3)n2)cc1 | n | n | x | x | n | 9.5µM
O=C(Nc1ccc(N2CCOCC2)cc1)c1ccncc1 | n | n | n | n | n | u
CSc1nn(Cc2ccc(Br)cc2)c(N(C(C)=O)C(C)=O)c1S(=O)(=O)c1ccccc1 | x | x | x | n | x | n

Bioassay records (PubChem)
